In this assay the target is Histone deacetylase 9 (Homo sapiens) (UniProt Q9UKV0). In words: HDAC9 deacetylase inhibition, profiling panel, selectivity assay for E-cadherin restoration project, biochemical, human (AID 651909).

Activity calls are given as the source filed them. How the calls were made is not given here.

Chain of Histone deacetylase 9 (Homo sapiens) (Q9UKV0 whole entry, looked up): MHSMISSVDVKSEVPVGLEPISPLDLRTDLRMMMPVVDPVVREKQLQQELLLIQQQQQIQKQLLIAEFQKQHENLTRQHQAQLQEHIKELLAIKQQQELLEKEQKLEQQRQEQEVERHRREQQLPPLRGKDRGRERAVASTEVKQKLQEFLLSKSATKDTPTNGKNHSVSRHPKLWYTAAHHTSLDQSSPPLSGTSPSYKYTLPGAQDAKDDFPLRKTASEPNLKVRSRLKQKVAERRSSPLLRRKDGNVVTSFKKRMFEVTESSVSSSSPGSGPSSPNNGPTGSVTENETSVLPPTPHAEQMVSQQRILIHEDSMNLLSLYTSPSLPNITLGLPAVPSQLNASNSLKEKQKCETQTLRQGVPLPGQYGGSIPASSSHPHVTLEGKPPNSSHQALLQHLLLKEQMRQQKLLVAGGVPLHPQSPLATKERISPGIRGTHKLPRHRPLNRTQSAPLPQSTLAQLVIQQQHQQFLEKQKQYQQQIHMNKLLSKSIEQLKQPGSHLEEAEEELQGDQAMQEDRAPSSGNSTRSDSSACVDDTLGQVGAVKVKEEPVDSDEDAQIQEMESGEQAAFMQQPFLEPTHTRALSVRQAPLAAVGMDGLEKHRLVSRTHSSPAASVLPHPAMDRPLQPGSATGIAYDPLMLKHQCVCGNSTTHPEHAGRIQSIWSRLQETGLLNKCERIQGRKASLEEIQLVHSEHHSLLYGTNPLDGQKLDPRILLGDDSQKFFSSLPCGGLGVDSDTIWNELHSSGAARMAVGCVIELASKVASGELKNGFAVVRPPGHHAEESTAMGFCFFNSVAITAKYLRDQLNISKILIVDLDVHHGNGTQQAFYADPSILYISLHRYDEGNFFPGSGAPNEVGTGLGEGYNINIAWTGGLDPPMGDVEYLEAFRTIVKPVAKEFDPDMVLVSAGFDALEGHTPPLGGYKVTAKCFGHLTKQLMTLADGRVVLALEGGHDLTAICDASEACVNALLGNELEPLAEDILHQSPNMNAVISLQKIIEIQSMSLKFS

`O=C(NCCCNC(=O)c1ccc[nH]c1=O)c1cc(-c2ccccc2)on1`: the result was inactive.

Values taken from PubChem BioAssay AID651909 (Vanderbilt Specialized Chemistry Center, 2012).
